The source of these data is PubChem BioAssay.

Activity calls are given as the source filed them.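 Rule for the calls, unless noted: active = inhibition of the reporter signal at or above 50%; inactive = inhibition below 50%.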

Experiment [1] is described as follows: inhibitors of TNFa-induced NFkB p65 translocation, primary screen, imaging, HUVEC, MLSMR starter and 10KST1 sets (AID 438;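 active = inhibition above 20% together with a positive visual image hit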;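 note: compound added about 3h40 before a 20 min TNFalpha stimulation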;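 for inhibition: signal is the nuclear over cytoplasmic p65 intensity ratio per well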). The settings on record: HUVEC TNFa-induced p65 nuclear translocation; cell count: measured here: nuclei count (cytotoxicity indicator), at 2.08 µM; inhibition: at 2 µM, stronger effect = higher value, 0% TNFa-plus-vehicle, 100% no-TNFa wells.
Experiment [2] can be described thus: reduction of polyQ htt aggregates in cells – imaging, exon1htt(103Q)mCFP cells, high-content imaging, primary screen (AID 483;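 active = visual image review flags a hit and inhibition of aggregation exceeds 20%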;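 note: compound exposure lasted 3 days before fixation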;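 for nuclei count: percent of the per-plate median nuclei count of sample wells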). The conditions noted are these: exon1htt(103Q)mCFP cell line, aggregate imaging, at 2 µM; inhibition of aggregation: stronger effect = higher value; nuclei count: measured here: cell count, toxicity.
A short description of experiment [3]: endothelial E-selectin expression blockers – imaging, HUVEC, immunofluorescence, MLSMR starter and 10KST1 sets, primary screen (AID 487;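 active = visually confirmed hit in the image check and inhibition above 20%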;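 for inhibition: signal is fraction of cell area covered by stained E-selectin grains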;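 for nuclei count: 100% = median nuclei count of all wells on the same plate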). The settings on record: HUVEC TNFalpha-induced E-selectin immunofluorescence imaging, at 2 µM; inhibition: stronger effect = higher value; nuclei count: measured here: cell number, toxicity.
In experiment [4] the target is Voltage-gated potassium channel subunit beta-2 (Rattus norvegicus) (UniProt P62483). Kind of experiment: inhibitors of rat Kvbeta2 reductase activity – biochemical, NADPH fluorescence, primary screen (AID 622;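 active = fluorescence slope higher than the sample average by over 3 SD, cut at about -0.22 in these data, passing the limit was not always enough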;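 note: slope of raw intensity against log time taken from 70 to 1610 s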). The conditions noted are these: recombinant KvBeta, 4-cyanobenzaldehyde reduction, at 10 µM, stronger effect = higher value.
Chain of Voltage-gated potassium channel subunit beta-2 (Rattus norvegicus) (P62483 whole entry, looked up): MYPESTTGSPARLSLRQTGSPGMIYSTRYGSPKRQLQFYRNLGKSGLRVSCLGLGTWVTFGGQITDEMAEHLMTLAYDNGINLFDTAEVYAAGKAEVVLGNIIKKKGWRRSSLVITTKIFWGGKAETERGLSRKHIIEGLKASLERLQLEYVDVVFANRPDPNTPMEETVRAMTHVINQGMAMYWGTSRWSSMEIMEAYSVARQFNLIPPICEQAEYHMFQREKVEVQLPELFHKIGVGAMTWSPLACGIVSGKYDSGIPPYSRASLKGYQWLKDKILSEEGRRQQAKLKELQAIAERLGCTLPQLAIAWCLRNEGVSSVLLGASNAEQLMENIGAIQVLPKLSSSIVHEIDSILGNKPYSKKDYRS
Experiment [5] has the same target. Kind of experiment: enhancers of rat Kvbeta2 NADPH turnover – biochemical, NADPH fluorescence, primary screen (AID 623;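 active = NADPH fluorescence slope more negative than the mean of all samples by about 3 SD, 99.7% confidence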;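 note: fluorescence intensity change per second fitted from 20 to 320 s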). The conditions noted are these: Recombinant KvBeta, NADPH fluorescence decrease slope, 10 min; at 10 µM; stronger effect = lower value.
Experiment [6] concerns the target Alpha-2C adrenergic receptor (Homo sapiens) (UniProt P18825). Kind of experiment: compounds altering alpha2C-coupled GIRK flux – cell-based, HEK293 alpha2C/GIRK1/2, thallium flux, primary screen (AID 624;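 active = fluorescence slope after compound addition differing from the mean of all screened samples at 99.7% confidence, in either direction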;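 note: slope of fluorescence ratio to pre-addition baseline per second over 15 to 24 s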). The conditions noted are these: thallium flux BTC fluorescence, at 10 µM, actives lie on both sides.
The nature of experiment [7]: blockers of RIG-like receptor reporter activation – cell-based, Sendai virus stimulus, luciferase, 10K MLSCN set, TLR/RLR signaling modifier project, primary screen (AID 602276;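 active = inhibition at or above 50% at 10 µM; inactive = inhibition below 50%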;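 note: firefly luciferase from ISG56 promoter only with Renilla not read in this screen; 0% = Sendai virus plus DMSO and 100% = medium plus DMSO without virus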). The conditions noted are these: HEK293 RL24 IRF3 luciferase reporter, at 10 µM, stronger effect = higher value. (Reporter assays use an easily measured gene product as a stand-in for the process of interest.)

Experiment [8] in a line: TLR3 IRF3 reporter activation blockers – cell-based, poly I:C stimulus, luciferase, 10K MLSCN set, primary screen (AID 602277). The settings on record: HEK293-TLR3 RL24 IRF3 luciferase reporter, at 10 µM, stronger effect = higher value.

In general, inhibition refers to the relative decrease from the control value, in per cent.

Chain of Alpha-2C adrenergic receptor (Homo sapiens) (P18825 whole entry, looked up): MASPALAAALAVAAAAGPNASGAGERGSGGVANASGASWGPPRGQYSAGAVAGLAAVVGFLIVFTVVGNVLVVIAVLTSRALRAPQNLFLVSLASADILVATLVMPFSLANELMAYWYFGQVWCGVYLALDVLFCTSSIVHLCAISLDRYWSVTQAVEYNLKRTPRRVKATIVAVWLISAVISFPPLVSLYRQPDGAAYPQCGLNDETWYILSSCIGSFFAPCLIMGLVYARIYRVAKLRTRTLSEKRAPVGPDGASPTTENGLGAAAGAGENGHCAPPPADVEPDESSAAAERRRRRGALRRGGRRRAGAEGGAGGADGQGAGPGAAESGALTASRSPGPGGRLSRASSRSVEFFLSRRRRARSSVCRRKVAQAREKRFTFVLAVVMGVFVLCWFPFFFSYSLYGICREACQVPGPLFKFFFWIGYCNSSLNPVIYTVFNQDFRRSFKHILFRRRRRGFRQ

For the compound `Cc1cc(=O)n2nc(N3CCCC(C(=O)N4CCN(C)CC4)C3)sc2n1` (centres undefined), the cell count in experiment [1] was 465. Also, the inhibition in experiment [1] is -0.8% (inactive); in experiment [3] it was -186% (inactive); in experiment [7] it was -7.33% (inactive); in experiment [8] it was 5.83% (inactive). The inhibition of aggregation in experiment [2] is 19.6% (inactive). Besides, the nuclei count came out at 92.4% in experiment [2] and 126% in experiment [3]. For the same compound, the fluorescence slope in experiment [4] was -0.313 (inactive). In addition, the NADPH fluorescence slope in experiment [5] is -3.4e-05 (inactive). Besides, the slope in experiment [6] is 0.00576 (inactive).
`C=CCN1C(=O)CS/C1=C(\C#N)S(=O)(=O)c1ccc(C)cc1`: the cell count in experiment [1] was found to be 585. The inhibition in experiment [1] is 13.3% (inactive); in experiment [3] it was -75.5% (inactive); in experiment [7] it was 20% (inactive); in experiment [8], 28.5% (inactive). For the same compound, the inhibition of aggregation in experiment [2] is -5.1% (inactive). Further, the nuclei count in experiment [2] came to 108%; in experiment [3], 104%. The fluorescence slope in experiment [4] is -0.481 (inactive). The NADPH fluorescence slope in experiment [5] is -4.8e-05 (inactive). Moreover, the slope in experiment [6] was 0.00449 (inactive).
As for `Cc1ccnc(NC(=O)C2CCC(CNc3c(N4CCCC4)c(=O)c3=O)CC2)c1` (centres undefined), the cell count in experiment [1] worked out at 544. The inhibition was 4.4% (inactive) in experiment [1], -31.3% (inactive) in experiment [3], 4.3% (inactive) in experiment [7] and 18.4% (inactive) in experiment [8]. For the same compound, in experiment [2], the inhibition of aggregation is -2.5% (inactive). In addition, the nuclei count in experiment [2] was 113%; in experiment [3], 98.8%. Moreover, in experiment [4], the fluorescence slope is -0.598 (inactive). Further, the NADPH fluorescence slope in experiment [5] is -2.9e-05 (inactive). Besides, in experiment [6], the slope was 0.00671 (inactive).
As for `O=C(CSc1nnc(COc2ccc(Cl)cc2)o1)OC1CCCCC1`, the cell count in experiment [1] is 530. The inhibition is -5.9% (inactive) in experiment [1], 9.7% (inactive) in experiment [3], 1.22% (inactive) in experiment [7] and -1.92% (inactive) in experiment [8]. In addition, the inhibition of aggregation in experiment [2] was -7.1% (inactive). In addition, the nuclei count was determined as 119% in experiment [2] and 103% in experiment [3]. The fluorescence slope in experiment [4] is -0.524 (inactive). Also, in experiment [5], the NADPH fluorescence slope is -5.9e-07 (inactive). In addition, in experiment [6], the slope was 0.00539 (inactive).
Consider `Cc1c(C(=O)NCc2cccnc2)oc2ccc(S(=O)(=O)N3CCCCC3)cc12`, for which, in experiment [1], the cell count amounted to 614. For the same compound, the inhibition in experiment [1] was -17% (inactive); in experiment [3] it was -47.2% (inactive); in experiment [7] it was 19.5% (inactive); in experiment [8], 21.4% (inactive). Also, the inhibition of aggregation in experiment [2] was 37.3% (active). The nuclei count came to 117% in experiment [2] and 107% in experiment [3]. For the same compound, the fluorescence slope in experiment [4] is -0.448 (inactive). In addition, the NADPH fluorescence slope in experiment [5] is -0.000103 (inactive). Besides, the slope in experiment [6] is 0.00545 (inactive).
Turning to `Cc1nc(SCCC(=O)O)c2ccccc2n1`, in experiment [1], the cell count amounted to 310. In addition, the inhibition was -2.5% (inactive) in experiment [1], 40.9% (inactive) in experiment [3], 11.6% (inactive) in experiment [7] and 18.5% (inactive) in experiment [8]. Also, the inhibition of aggregation in experiment [2] is 9.6% (inactive). Moreover, the nuclei count came out at 112% in experiment [2] and 105% in experiment [3]. Further, the fluorescence slope in experiment [4] is -0.261 (inactive). The NADPH fluorescence slope in experiment [5] was -2.6e-06 (inactive). In addition, in experiment [6], the slope is 0.00515 (inactive).
For `O=C(Cn1cnc2c(nnn2Cc2ccc(Cl)cc2)c1=O)NCC1CCCO1` (centres undefined), in experiment [1], the cell count came out at 641. Besides, the inhibition in experiment [1] was -18.8% (inactive); in experiment [3], -89.9% (inactive); in experiment [7], 16.8% (inactive); in experiment [8], 26% (inactive). The inhibition of aggregation in experiment [2] is -21.6% (inactive). In addition, the nuclei count in experiment [2] turned out to be 89.2%; in experiment [3], 132%. In experiment [4], the fluorescence slope was -0.522 (inactive). Besides, in experiment [5], the NADPH fluorescence slope was -4.5e-06 (inactive). Also, in experiment [6], the slope is 0.00509 (inactive).
For the compound `CCOc1ccc2ccccc2c1C(=O)N1CCN(c2ccccc2)CC1`, in experiment [1], the cell count came out at 287. The inhibition in experiment [1] was -3% (inactive); in experiment [3], 44.7% (inactive); in experiment [7], 46.4% (inactive); in experiment [8], 56.3% (active). Further, the inhibition of aggregation in experiment [2] is 41.9% (inactive). The nuclei count in experiment [2] was found to be 15.6%; in experiment [3], 64.1%. The fluorescence slope in experiment [4] was -0.423 (inactive). Also, in experiment [5], the NADPH fluorescence slope was -1.3e-05 (inactive). Moreover, in experiment [6], the slope is 0.0036 (inactive).
In the case of `CC(=O)N1CCN(Cc2ccc(Br)s2)CC1`, in experiment [1], the cell count is 362. In addition, the inhibition in experiment [1] was -3.4% (inactive); in experiment [3], -10.6% (inactive); in experiment [7] it was 13.6% (inactive); in experiment [8] it was 20.9% (inactive). In addition, in experiment [2], the inhibition of aggregation is 2% (inactive). Besides, the nuclei count in experiment [2] was determined as 114%; in experiment [3], 106%. In addition, the fluorescence slope in experiment [4] is -0.442 (inactive). Further, the NADPH fluorescence slope in experiment [5] was -1.9e-05 (inactive). Besides, the slope in experiment [6] was 0.00639 (inactive).
On to `Cc1ccc(CN2C(=O)CCC2C(=O)NC2CCCC2)cc1` (centres undefined), for which, in experiment [1], the cell count is 382. The inhibition was 1.3% (inactive) in experiment [1], -19% (inactive) in experiment [3], 12.8% (inactive) in experiment [7] and 21.8% (inactive) in experiment [8]. Moreover, the inhibition of aggregation in experiment [2] is 6.6% (inactive). Further, the nuclei count in experiment [2] amounted to 103%; in experiment [3], 111%. Further, the fluorescence slope in experiment [4] was -0.589 (inactive). In addition, the NADPH fluorescence slope in experiment [5] was -3.4e-05 (inactive). Besides, the slope in experiment [6] is 0.00496 (inactive).
On to `CCOc1ccc(NC(=O)CC2NCCNC2=O)cc1` (centres undefined), for which the cell count in experiment [1] stood at 738. Further, the inhibition in experiment [1] is -10.9% (inactive); in experiment [3] it was -39.4% (inactive); in experiment [7] it was 9.27% (inactive); in experiment [8], 13.9% (inactive). Further, in experiment [2], the inhibition of aggregation was -1.6% (inactive). The nuclei count came to 126% in experiment [2] and 99.2% in experiment [3]. Besides, the fluorescence slope in experiment [4] was -0.302 (inactive). The NADPH fluorescence slope in experiment [5] was -7e-05 (inactive). Besides, the slope in experiment [6] is 0.00573 (inactive).
Regarding `Cc1cc(C)cc(NC(=O)CSc2nnc(Cc3cccn3C)n2-c2ccc(F)cc2)c1`, the cell count in experiment [1] was determined as 479. Moreover, the inhibition in experiment [1] is 4% (inactive); in experiment [3], 39.4% (inactive); in experiment [7], 13.7% (inactive); in experiment [8], 25.8% (inactive). Moreover, the inhibition of aggregation in experiment [2] is 36.9% (inactive). Also, the nuclei count in experiment [2] was found to be 12.9%; in experiment [3], 96.5%. The fluorescence slope in experiment [4] is -0.519 (inactive). Also, in experiment [5], the NADPH fluorescence slope was -2e-05 (inactive). Further, the slope in experiment [6] is 0.00611 (inactive).
For `CCOC(=O)C1CCCN(Cc2nc(N)nc(Nc3ccc(C)cc3)n2)C1` (centres undefined), in experiment [1], the cell count came out at 580. Besides, the inhibition in experiment [1] is 1% (inactive); in experiment [3] it was -41.3% (inactive); in experiment [7], 22.6% (inactive); in experiment [8] it was 17.2% (inactive). In addition, the inhibition of aggregation in experiment [2] is -0.6% (inactive). Moreover, the nuclei count in experiment [2] came to 90.1%; in experiment [3] it was 130%. Besides, in experiment [4], the fluorescence slope was -0.438 (inactive). The NADPH fluorescence slope in experiment [5] was -0.000102 (inactive). For the same compound, the slope in experiment [6] was 0.00446 (inactive).
Turning to `COc1cccc(NC(=O)NC2(C(F)(F)F)Oc3ccccc3O2)c1`, in experiment [1], the cell count is 684. The inhibition was -12.7% (inactive) in experiment [1], -125% (inactive) in experiment [3], 12.9% (inactive) in experiment [7] and 24.9% (inactive) in experiment [8]. For the same compound, the inhibition of aggregation in experiment [2] is 0% (inactive). For the same compound, the nuclei count in experiment [2] was 105%; in experiment [3] it was 120%. Besides, the fluorescence slope in experiment [4] is -0.476 (inactive). Moreover, the NADPH fluorescence slope in experiment [5] was -0.000362 (inactive). Besides, in experiment [6], the slope was 0.00501 (inactive).
